Experimental data reported in the supplement of paper PMC6522484.
± gives the standard deviation of the averaged measurements.

What was measured:
DLD1 [1] = experiment: cell viability (CellTiter-Glo) relative to plate median (fraction of plate median); higher = more viable cells; conditions: 5 µM; treatment time 24 h; reporter: 7TFP
In short: (§1)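 On parallel plates, a Tecan F500 reader recorded either firefly luciferase or CellTiterGlo luminescence. The plates held colorectal cancer cells stably transduced with lentiviral TCF/Wnt firefly luciferase reporters (7TFP or TCF4/Wnt), seeded in 384-well format and treated 24 h later with library compounds at a final 5 µM for 24 h. Per-well signals were normalised to the plate median (webcellHTS2, additive, no log transformation), and two independent replicates were averaged.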

HCT116 = experiment: as above; conditions: 5 µM; treatment time 24 h; reporter: TCF4/Wnt
In short: as §1

SW480 [2] = experiment: as above; conditions: 5 µM; treatment time 24 h; reporter: 7TFP
In short: as §1

DLD1 [3] = experiment: TCF/Wnt firefly luciferase reporter signal relative to plate median (fraction of plate median); higher = higher Wnt reporter signal; conditions: 5 µM; treatment time 24 h; reporter: 7TFP
In short: as §1

SW480 [4] = experiment: as above; conditions: 5 µM; treatment time 24 h; reporter: 7TFP
In short: as §1

SMILES | cell viability (DLD1 [1]) | cell viability (HCT116) | cell viability (SW480 [2]) | TCF/Wnt firefly luciferase reporter signal (DLD1 [3]) | TCF/Wnt firefly luciferase reporter signal (SW480 [4])
CC(=O)Oc1c(C)c(C)c2c(c1C)CCC(C)(CCCC(C)CCCC(C)CCCC(C)C)O2 (stereo not drawn) [alpha-TOCHOPHERYL ACETATE] | 1.06 ± 0.085 | 1.02 ± 0.092 | 1.06 ± 0.014 | 1.12 ± 0.18 | 1.09 ± 0.057
O=C1NC(Cc2ccc(O)cc2)C(=O)NC1Cc1ccc(O)cc1 (stereo not given) [Cyclo(tyrosyltyrosyl)] | 0.902 ± 0.091 | 0.942 ± 0.11 | 0.953 ± 0.011 | 1.04 ± 0.057 | 0.98 ± 0.023
Nc1nc2[nH]cnc2c(=S)[nH]1 | 0.706 ± 0.016 | 0.761 ± 0.037 | 0.828 ± 0.11 | 0.752 ± 0.033 | 0.799 ± 0.025
CCCC(CCC)C(=O)O | 1.03 ± 0.045 | 1.09 ± 0.035 | 0.973 ± 0.052 | 1.115 ± 0.0071 | 1.06 ± 0.078
Fc1ccc(C(c2ccc(F)cc2)N2CCN(C/C=C/c3ccccc3)CC2)cc1 | 1.06 ± 0.042 | 0.962 ± 0.069 | 1.06 ± 0.057 | 0.961 ± 0.18 | 0.917 ± 0.016
O=C(NC(Cc1cc(=O)[nH]c2ccccc12)C(=O)O)c1ccc(Cl)cc1 (stereo not given) | 0.93 ± 0.0071 | 0.975 ± 0.026 | 0.931 ± 0.024 | 0.909 ± 0.064 | 0.818 ± 0.069
O=C(CCCN1CCN(c2ccccn2)CC1)c1ccc(F)cc1 | 1.03 ± 0.028 | 0.963 ± 0.12 | 0.994 ± 0.023 | 0.985 ± 0.064 | 1.01 ± 0.028
O=C(O)P(=O)(O)O | 1.06 ± 0.028 | 0.965 ± 0.05 | 1 ± 0.011 | 0.834 ± 0.0092 | 0.944 ± 0.031
COc1ccc(C[C@H](N)C(=O)N[C@H]2[C@@H](O)[C@H](n3cnc4c(N(C)C)ncnc43)O[C@@H]2CO)cc1 | 0.892 ± 0.1 | 0.908 ± 0.04 | 0.9485 ± 0.00071 | 0.999 ± 0.03 | 1.05 ± 0.042
O=NN(CCCl)C(=O)NCCCl | 1.05 ± 0.014 | 1.06 ± 0.05 | 1.04 | 1.19 ± 0.021 | 1.045 ± 0.0071
Nc1ccc(S(=O)(=O)Nc2nccs2)cc1 | 1.01 ± 0.031 | 0.911 ± 0.028 | 1.065 ± 0.0071 | 0.999 ± 0.072 | 1.055 ± 0.0071
NC(Cn1ccc(=O)c(O)c1)C(=O)O (stereo not given) | 0.987 ± 0.076 | 0.8415 ± 0.00071 | 0.989 ± 0.044 | 0.85 ± 0.016 | 0.947 ± 0.12
